Counter-ions that a name gives are not always drawn. Hit rate of the full screen: of about 5,300 compounds, about 130 (2.5%) showed an effect of 50% or more. Many of the other results were omitted from the sample, so strong results are more common in it than they were.
The compounds below were run on M. mycetomatis strain mm55. Settings: primary screen, metabolic activity vs growth control; 96 h, 2 µM; inhibitor.
`C1=C/COCc2cc(ccc2OCCN2CCCC2)Nc2nccc(n2)-c2cccc(c2)COC/1` [ONC0004380, pacritinib sb1518] was tested, and the “% viability” value was 107.6%. For `Cc1cccc(C)c1NC(=O)CN1CCN(CCCC(c2ccc(F)cc2)c2ccc(F)cc2)CC1` [ONC0002360, lidoflazine], the “% viability” value was 112.8%. In the case of `CN(C)c1ccc2c(c1)Sc1cc(N(C)C)ccc1N2.CS(=O)(=O)O` [ONC0001830, leucomethylene blue mesylate], the “% viability” value is reported as 74.38%. In the case of `Cc1cc(-c2ccc(/N=N/c3ccc4c(S(=O)(=O)O)cc(S(=O)(=O)O)c(N)c4c3O)c(C)c2)ccc1/N=N/c1ccc2c(S(=O)(=O)O)cc(S(=O)(=O)O)c(N)c2c1O` [ONC0003296, evans blue], the “% viability” value is reported as 49.05%. `Clc1ccc(C(Cn2ccnc2)OCc2ccsc2Cl)c(Cl)c1` (stereo not drawn) [Tioconazole] was tested, and the “% viability” value was 3.335%. In the case of `CS(=O)(=O)c1ccc(-c2cn3ccccc3n2)cc1` [ONC0002352, zolimidine], the “% viability” value is reported as 42.05%. For `CC/C(=C(\c1ccc(O)cc1)c1ccc(OCCNC)cc1)c1ccccc1` [ONC0004522, endoxifen hcl], the “% viability” value was 48.7%. For `COc1cc(-c2ccc(/N=N/c3ccc4c(S(=O)(=O)O)cc(S(=O)(=O)O)c(N)c4c3O)c(OC)c2)ccc1/N=N/c1ccc2c(S(=O)(=O)O)cc(S(=O)(=O)O)c(N)c2c1O` [ONC0002750, chicagoskyblue6b], the “% viability” value was 94.85%. `[N-]=[N+]=N[C@]1(CO)O[C@@H](n2ccc(N)nc2=O)[C@H](O)[C@@H]1O` [ONC0001768, r1479] was tested, and the “% viability” value was 81.29%. In the case of `[H]/N=C(/N)c1ccc(NCc2nc3cc(C(=O)N(CCC(=O)O)c4ccccn4)ccc3n2C)cc1` [ONC0004940, bibr 953 dabigatran etexilate pradaxa], the “% viability” value is reported as 81.22%. `COc1ccc(CCCOC(Cn2ccnc2)c2ccc(OC)cc2)cc1` (stereo not drawn) [ONC0000065, skf96365] was tested, and the “% viability” value was 143.6%. In the case of `CO[C@H]1CC[C@H](N2C(=O)CNc3ncc(-c4ccc(C(C)(C)O)nc4)nc32)CC1` [ONC0001106, cc223], the “% viability” value is reported as 54.41%. In the case of `N[C@@H](CC(=O)N1CCn2c(nnc2C(F)(F)F)C1)Cc1cc(F)c(F)cc1F` [ONC0004045, sitagliptin phosphate], the “% viability” value is reported as 93.31%. With `O=C1c2cccnc2OC[C@@H]2CCCN12` [ONC0001148, org26576] the “% viability” value was 83.51%. In the case of `O=C(O)Cc1ccc(-c2ccccc2)cc1` [ONC0005558, felbinac], the “% viability” value is reported as 137.1%. In the case of `CO[C@H]1/C=C/O[C@@]2(C)Oc3c(C)c(O)c4c(O)c(c(/C=N/N5CCN(C6CCCC6)CC5)c(O)c4c3C2=O)NC(=O)/C(C)=C\C=C\[C@H](C)[C@H](O)[C@@H](C)[C@@H](O)[C@@H](C)[C@H](OC(C)=O)[C@@H]1C` [ONC0002002, rifapentine], the “% viability” value is reported as 77.39%. `O=C(O)[C@@H](c1ccc(OCc2ccc3ccccc3n2)cc1)C1CCCC1` [ONC0005557, veliflapon] was tested, and the “% viability” value was 76.74%. In the case of `CCCCCCOc1nsnc1C1=CCCN(C)C1.O=C(O)C(=O)O` [ONC0001841, xanomeline oxalate], the “% viability” value is reported as 152.3%. With `CCCC[C@H](NC(=O)[C@@H]1[C@@H]2[C@H](CN1C(=O)[C@@H](NC(=O)NC1(CS(=O)(=O)C(C)(C)C)CCCCC1)C(C)(C)C)C2(C)C)C(=O)C(=O)NC1CC1` [ONC0000734, narlaprevir] the “% viability” value was 68.03%. With `N[C@@H](CN1C=CC(=O)C(=O)C1)C(=O)O` [ONC0002117, lmimosine] the “% viability” value was 76.12%. With `CC(=O)[C@@]12OC(C)(c3ccccc3)O[C@@H]1C[C@H]1[C@@H]3CCC4=CC(=O)CC[C@]4(C)[C@H]3CC[C@@]12C` (stereo partly drawn) [ONC0002369, algestoneacetophenide] the “% viability” value was 99.76%. `CC(=O)O[C@@H]1CC[C@@]2(C)C(CC[C@]3(C)C2C(=O)C=C2[C@@H]4[C@@H](C)[C@H](C)CC[C@]4(C)CC[C@]23C)[C@@]1(C)C(=O)O` (stereo partly drawn) [ONC0003387, acetyl11ketobetaboswellicacid] was tested, and the “% viability” value was 70.79%. For `CC/C=C\C/C=C\C/C=C/C/C=C\C/C=C\C/C=C\CCC(=O)OCC` [ONC0002811], the “% viability” value was 151.6%. For `NC(N)=NCCC[C@H](N)C(=O)NCC(=O)N[C@@H](CC(=O)O)C(=O)N[C@@H](CO)C(=O)O` [ONC0002282, argglyaspser], the “% viability” value was 101.1%. In the case of `c1cc(OCCN2CCCCC2)cc(-c2n[nH]c3ccc(-c4nc[nH]n4)cc23)c1` [ONC0000900, cc401 hydrochloride], the “% viability” value is reported as 73.26%. With `Clc1ccc(C(Cn2ccnc2)OCc2c(Cl)cccc2Cl)c(Cl)c1` (stereo not drawn) [Isoconazole nitrate (Travogen), Isoconazole nitrate] the “% viability” value was 2.362%. In the case of `N#Cc1ccc(Cn2cncc2CN2CCN(c3cccc(Cl)c3)C(=O)C2)cc1` [ONC0000972, l778123 hydrochloride], the “% viability” value is reported as 78.78%. For `c1ccc(-c2ncc(CN3CCN(c4ncccn4)CC3)[nH]2)cc1` [ONC0000007, ngd941], the “% viability” value was 130.5%. `O=c1[nH]c2ccccc2n1C1CCN(CCCC(c2ccc(F)cc2)c2ccc(F)cc2)CC1` [ONC0000675, pimozide] was tested, and the “% viability” value was 106.9%. `Nc1ccc(C(=O)Oc2ccccc2)c(O)c1` [ONC0003304, phenyl aminosalicylate] was tested, and the “% viability” value was 56.4%. With `CCCCCCCCCCCCCCC[C@@H](O)[C@@H](N)CO` [ONC0003442, dihydrosphingosine derythro] the “% viability” value was 75.68%. For `CC(C)NCC(O)c1ccc(O)c(O)c1` (stereo not drawn) [ONC0000608, isoproterenol hydrochloride], the “% viability” value was 81.88%. For `COc1ccccc1OCC(O)CNC(C)C` (stereo not drawn) [ONC0003655, moprolol], the “% viability” value was 69.09%. `Cc1ccc(-c2ncccn2)c(C(=O)N2C[C@H](COc3ccc(F)cn3)CC[C@H]2C)c1` [ONC0005570, filorexant] was tested, and the “% viability” value was 73.84%. In the case of `CS(=O)(=O)c1ccc(C2=C(c3ccccc3)C(=O)OC2)cc1` [ONC0001095, rofecoxib], the “% viability” value is reported as 82.56%. With `Oc1ccc(C2(c3ccccc3F)CCC(F)(F)CC2)cc1` [ONC0000174, ac186] the “% viability” value was 93.25%. For `N[C@H](Cc1ccccc1)C(=O)O` [ONC0002457, dphenylalanine], the “% viability” value was 101.3%. In the case of `CCNC(=O)N1CCN(CCCC(c2ccc(F)cc2)c2ccc(F)cc2)CC1` [ONC0003498, amperozidehcl], the “% viability” value is reported as 32.95%. `CC1(C)OC2(C)C(O)CC1CC2O` (stereo not drawn) [ONC0003817, epomediol] was tested, and the “% viability” value was 42.26%. `C=C[C@H]1C[N@@]2CC[C@H]1C[C@@H]2[C@@H](O)c1ccnc2ccc(OC)cc12` [ONC0003347, quinidine gluconate] was tested, and the “% viability” value was 101.1%. In the case of `N[C@H](CSC(c1ccccc1)(c1ccccc1)c1ccccc1)C(=O)O` [ONC0001742, strityllcysteine], the “% viability” value is reported as 48.39%. With `Cc1cccn2c(=O)c(/C=C(\C#N)c3nc4ccccc4s3)c(Oc3ccc(F)cc3)nc12` [ONC0003502, ccg63808] the “% viability” value was 42.44%.
